High-throughput results deposited in PubChem by National Center for Advancing Translational Sciences (NCATS).
The list is not random: actives were taken first. Their share in the collection is about 18%.
CtBP-E1A blk: inhibitors of CtBP/E1A interaction; AID 651724; hit rate 0.49% among 340,000; AlphaScreen GST-E1A/His-CtBP binding, 1536-well; stronger effect = lower value; activity change, % (concentration not given with the values); in the data active = activity change below about -65%; inconclusive = mostly about -30% to -63%
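Homogeneous bead-based format: GST-tagged E1A captured on glutathione donor beads, His-tagged CtBP on nickel acceptor beads; compounds precede bead addition by 2 h at 37 °C.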
Six1-Eya2 blk: blocks human Six1 binding to Eya2 | Q15475+O00167 | AlphaScreen GST-Six1/His-Eya2 binding, biochemical; stronger effect = lower value | hit rate 0.56% among 360,000 | activity change, % (test concentration not listed) | AID 651725; in the data active = activity change below about -65%; inconclusive = mostly about -30% to -63%
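Six1/Eya2 binding was read as AlphaScreen signal after compounds were pinned into GST-Six1 plus His-tagged Eya2 (5X stock 250/500 nM) in pH 8.0 Tris/NaCl/TCEP buffer, beads added, then incubated 1 h, 37 C, dark.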
IL1B secr inh: inhibitors of inflammasome signaling (IL-1 beta secretion) | THP-1 LPS/ATP IL-1B secretion, AlphaLISA, 16 h; stronger effect = lower value | activity change, % at 57.5 µM | hit rate 4.7% among 360,000; in the data active = activity change below about -50%; inconclusive = mostly about -30% to -49%
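THP-1 cells pretreated 1 hr with compounds (up to 57.5 uM final), then stimulated with LPS (250 ng/mL final) plus ATP (1.25 mM final); secreted IL-1B measured by AlphaLISA after 16 hr, decreased signal indicating inhibition.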
TDP1 cell CPT: DT40-hTDP1 cell growth loss with CPT; chicken DT40 Tdp1-/-;hTDP1 cells + 20 nM CPT, ATP luminescence, 48 h; Potency, µM (series often up to 46.2 µM), without a hit: at the highest dose activity change, negative = growth inhibition, usual class: inhibitors; hit rate 12% among 420,000; AID 686979; also: potency is read from the fitted curve at half-maximal effect; nearly all actives have a fitted effect of over 55% in size
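Chicken DT40 Tdp1-/- cells complemented with human TDP1, 400 cells/well, exposed to compounds plus 20 nM camptothecin for at least 48 h at 37 C; viability read as ATP content by CellTiter-Glo luminescence.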
TDP1 inh: inhibitors of human tyrosyl-DNA phosphodiesterase TDP1 | Q9NUW8 | recombinant TDP1, AlphaScreen DNA substrate cleavage | Potency, µM (series often up to 130 µM), for inactives: at the top dose activity change, negative = inhibition, usual class: inhibitors | hit rate 0.28% among 350,000 | AID 485290; also: potency is read from the fitted curve at half-maximal effect; nearly all actives have a fitted effect of over 40% in size
Target sequence (Q9NUW8 whole entry, looked up): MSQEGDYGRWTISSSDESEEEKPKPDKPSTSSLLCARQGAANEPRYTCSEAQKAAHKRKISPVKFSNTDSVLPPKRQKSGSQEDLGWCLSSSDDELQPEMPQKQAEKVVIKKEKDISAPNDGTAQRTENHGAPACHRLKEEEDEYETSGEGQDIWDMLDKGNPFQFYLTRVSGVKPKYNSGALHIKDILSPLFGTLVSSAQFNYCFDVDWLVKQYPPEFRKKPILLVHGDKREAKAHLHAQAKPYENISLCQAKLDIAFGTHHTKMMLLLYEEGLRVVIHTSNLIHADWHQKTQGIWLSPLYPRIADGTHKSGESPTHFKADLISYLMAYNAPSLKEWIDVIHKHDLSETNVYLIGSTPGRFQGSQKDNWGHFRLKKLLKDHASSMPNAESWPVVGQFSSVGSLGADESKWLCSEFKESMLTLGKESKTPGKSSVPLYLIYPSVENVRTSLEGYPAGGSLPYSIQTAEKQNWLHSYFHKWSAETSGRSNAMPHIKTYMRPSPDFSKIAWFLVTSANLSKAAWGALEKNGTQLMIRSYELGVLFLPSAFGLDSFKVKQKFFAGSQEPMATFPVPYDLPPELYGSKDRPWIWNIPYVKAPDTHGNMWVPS
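Compounds were preincubated with Tdp1 (1 nM final) for 15 min at room temperature before substrate (15 nM final) started a 5 min reaction; beads (10 ug/ml final) were then added for 10 min before AlphaScreen detection.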
TDP1 cell noCPT: qHTS for Inhibitors of human tyrosyl-DNA phosphodiesterase 1 (TDP1): qHTS in cells in absence of CPT; hit rate 15% among 420,000; Potency, µM (top dose mostly 46.2 µM), inactives show at the top dose activity change, negative = growth inhibition, hits mostly inhibitors; DT40 Tdp1-/- hTDP1 cells, no CPT, ATP luminescence, 48 h; AID 686978, 2013; also: potency is read from the fitted curve at half-maximal effect; nearly all actives have a fitted effect of over 55% in size
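Luminescent ATP content (CellTiter-Glo) served as the growth readout. Knockout chicken DT40 cells expressing human TDP1 were exposed to compounds without camptothecin for a minimum 48 hr at 37 °C.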
Numbers without * were called inactive. Unless noted, calls follow the shape of the dose curve; as a rule, active = well fitted curve in the direction sought with a large enough effect; inconclusive = small, poorly fitted or top-dose-only effect, or another doubt; inactive = no such curve, though single readings can be large; an effect the other way counts as inactive or inconclusive. % is scaled to controls: 0 for no effect and ±100 for the full control effect.

How did O=S(=O)(/C=C/c1ccccc1)Nc1ccc2c(c1)OCO2 do in these assays?
CtBP-E1A blk: -1.3; Six1-Eya2 blk: -6.1; IL1B secr inh: -9.2; TDP1 cell CPT: 2.8%; TDP1 inh: 7.4%; TDP1 cell noCPT: -2.3%

How did O=c1c2c3c(sc2n(CCN2CCOCC2)c(=O)n1Cc1ccco1)CCCCC3 do in these assays?
CtBP-E1A blk: inconclusive; Six1-Eya2 blk: -22.5; IL1B secr inh: inconclusive; TDP1 cell CPT: 8.2µM*; TDP1 inh: -3.2%; TDP1 cell noCPT: 10.3µM*

Results for COc1ccc(NC(=O)Nc2cccc3c2O[C@H](CN(C)S(=O)(=O)c2ccccc2)[C@@H](C)CN([C@H](C)CO)C3=O)cc1 ?
CtBP-E1A blk: 3.3; Six1-Eya2 blk: -1.2; IL1B secr inh: -17.3; TDP1 cell CPT: 18.4µM*; TDP1 inh: 2.1%; TDP1 cell noCPT: inconclusive

What do the screens show for `CCOC(=O)[C@]12CCC=C1N(Cc1ccc3c(c1)OCO3)C(=O)[C@H](CC(=O)NCc1ccc(OC)c(OC)c1)C2`?
CtBP-E1A blk: -2.5; Six1-Eya2 blk: -7.0; IL1B secr inh: -19.9; TDP1 cell CPT: inconclusive; TDP1 cell noCPT: inconclusive

Results for COc1ccc(Cl)cc1C(=O)CSc1nnnn1C1CCCCC1 ?
CtBP-E1A blk: 17.3; Six1-Eya2 blk: 8.2; IL1B secr inh: -5.1; TDP1 cell CPT: inconclusive; TDP1 inh: -2.1%; TDP1 cell noCPT: 18.4µM*

How did O=C1OC(c2cccs2)=N/C1=C\c1ccc(-c2cccc(Cl)c2)o1 do in these assays?
CtBP-E1A blk: -24.6; Six1-Eya2 blk: -17.5; IL1B secr inh: 25.8; TDP1 cell CPT: 20.6µM*; TDP1 inh: 4.1%; TDP1 cell noCPT: inconclusive

Results for O=C(CCc1ccccc1)Nc1cccc(S(=O)(=O)N2CCOCC2)c1 ?
Six1-Eya2 blk: -0.6; IL1B secr inh: -2.5; TDP1 cell CPT: inconclusive; TDP1 inh: 0.9%; TDP1 cell noCPT: inconclusive

Results for CN(C)S(=O)(=O)N1CCN(CC(O)COc2ccc(-c3ccccc3)cc2)CC1 (stereo not given) ?
CtBP-E1A blk: -12.4; Six1-Eya2 blk: -1.4; IL1B secr inh: inconclusive; TDP1 cell CPT: 20.6µM*; TDP1 cell noCPT: 11.6µM*

How did Cc1sc2ncnc(SCC(=O)NC(C)C(C)C)c2c1C (stereo not given) do in these assays?
Six1-Eya2 blk: 3.7; IL1B secr inh: -10.0; TDP1 cell CPT: 16.4µM*; TDP1 inh: 0.0%; TDP1 cell noCPT: 16.4µM*

How did COc1cccc(CSc2nnc(-c3ccncc3)n2C)c1 do in these assays?
CtBP-E1A blk: 6.1; Six1-Eya2 blk: 3.6; IL1B secr inh: -3.0; TDP1 cell CPT: 11.6%; TDP1 cell noCPT: 1.6%

What do the screens show for `COc1ccc(-c2onc(C)c2C)cc1S(=O)(=O)Nc1ccc(OC(F)(F)F)cc1`?
TDP1 cell CPT: inconclusive; TDP1 inh: 2.6%; TDP1 cell noCPT: inconclusive

Results for Cc1ccc(Cn2cc(C(=O)c3ccc4c(c3)OCO4)c(=O)c3cc(C)ccc32)cc1 ?
TDP1 cell CPT: inconclusive; TDP1 inh: 6.9%; TDP1 cell noCPT: 23.1µM*

How did Cc1cc(C)nc(N2CCC(C(=O)Nc3cccc(C(F)(F)F)c3)CC2)n1 do in these assays?
CtBP-E1A blk: 4.2; Six1-Eya2 blk: 4.9; IL1B secr inh: 1.6; TDP1 cell CPT: inconclusive; TDP1 inh: 3.1%; TDP1 cell noCPT: 23.1µM*

How did Cc1ccc(NC(=O)c2cc(S(=O)(=O)NCCc3ccccc3)ccc2F)cc1Cl do in these assays?
CtBP-E1A blk: 14.3; Six1-Eya2 blk: 9.2; IL1B secr inh: -88.0*; TDP1 cell CPT: inconclusive; TDP1 inh: -4.2%; TDP1 cell noCPT: inconclusive
